# Measurements taken from article PMC11006913.
# What was measured:
# Test in all cases: PBM; 200 nM protein, PBS
# Settings in all cases: dsDNA, one strand shown
# [1] = target: HESX1 (Homo sapiens, UniProt Q9UBX0 95-180, R165K)
# [2] = target: ALX4 (Homo sapiens, UniProt Q9H161 200-286)
# [3] = target: PRRX1 (Homo sapiens, UniProt P54821 80-166, F113S)
# [4] = target: ALX4 (Homo sapiens, UniProt Q9H161 200-286, Q225E)
# [5] = target: HESX1 (Homo sapiens, UniProt Q9UBX0 95-180)
# [6] = target: MSX2 (Homo sapiens, UniProt P35548 130-214, R199I)
# [7] = target: ALX1 (Homo sapiens, UniProt Q15699 118-204, L144V)
# [8] = target: ALX1 (Homo sapiens, UniProt Q15699 118-204, L144R)
# [9] = target: MSX2 (Homo sapiens, UniProt P35548 130-214)
# [10] = target: PROP1 (Homo sapiens, UniProt O75360 56-141)
# [11] = target: HESX1 (Homo sapiens, UniProt Q9UBX0 95-180, R109Q)
# [12] = target: PROP1 (Homo sapiens, UniProt O75360 56-141, R99H)
# [13] = target: ALX3 (Homo sapiens, UniProt O95076 139-225, L168Q)
# [14] = target: HESX1 (Homo sapiens, UniProt Q9UBX0 95-180, P111T)
# [15] = target: ALX3 (Homo sapiens, UniProt O95076 139-225, L168V)
# [16] = target: PROP1 (Homo sapiens, UniProt O75360 56-141, F88S)
# [17] = target: MSX2 (Homo sapiens, UniProt P35548 130-214, F161Y)
# [18] = target: HESX1 (Homo sapiens, UniProt Q9UBX0 95-180, F115L)
# [19] = target: ALX1 (Homo sapiens, UniProt Q15699 118-204)
# [20] = target: PRRX1 (Homo sapiens, UniProt P54821 80-166)
# PRRX1 (Homo sapiens, UniProt P54821 80-166), sequence (P54821 80-166): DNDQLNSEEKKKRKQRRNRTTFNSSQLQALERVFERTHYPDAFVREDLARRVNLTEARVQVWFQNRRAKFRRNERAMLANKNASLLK
# HESX1 (Homo sapiens, UniProt Q9UBX0 95-180, P111T), sequence (Q9UBX0 95-180 P111T): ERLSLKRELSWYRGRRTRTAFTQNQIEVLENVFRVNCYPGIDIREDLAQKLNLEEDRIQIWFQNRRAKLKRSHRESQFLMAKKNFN
# HESX1 (Homo sapiens, UniProt Q9UBX0 95-180, R165K), sequence (Q9UBX0 95-180 R165K): as the sequence (Q9UBX0 95-180 P111T) above, with T17P, R71K counted along it
# HESX1 (Homo sapiens, UniProt Q9UBX0 95-180, F115L), sequence (Q9UBX0 95-180 F115L): as the sequence (Q9UBX0 95-180 P111T) above, with T17P, F21L counted along it
# HESX1 (Homo sapiens, UniProt Q9UBX0 95-180, R109Q), sequence (Q9UBX0 95-180 R109Q): as the sequence (Q9UBX0 95-180 P111T) above, with R15Q, T17P counted along it
# HESX1 (Homo sapiens, UniProt Q9UBX0 95-180), sequence (Q9UBX0 95-180): as the sequence (Q9UBX0 95-180 P111T) above, with T17P counted along it
# PRRX1 (Homo sapiens, UniProt P54821 80-166, F113S), sequence (P54821 80-166 F113S): as the sequence (P54821 80-166) above, with F34S counted along it
# MSX2 (Homo sapiens, UniProt P35548 130-214), sequence (P35548 130-214): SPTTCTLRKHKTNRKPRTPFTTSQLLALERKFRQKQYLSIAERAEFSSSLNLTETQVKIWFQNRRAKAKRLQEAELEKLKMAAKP
# ALX4 (Homo sapiens, UniProt Q9H161 200-286), sequence (Q9H161 200-286): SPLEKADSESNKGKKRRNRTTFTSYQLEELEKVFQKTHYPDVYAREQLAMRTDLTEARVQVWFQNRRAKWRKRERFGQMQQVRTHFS
# MSX2 (Homo sapiens, UniProt P35548 130-214, F161Y), sequence (P35548 130-214 F161Y): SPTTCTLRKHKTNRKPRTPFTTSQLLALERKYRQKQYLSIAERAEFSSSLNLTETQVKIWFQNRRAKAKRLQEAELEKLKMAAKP
# ALX3 (Homo sapiens, UniProt O95076 139-225, L168V), sequence (O95076 139-225 L168V): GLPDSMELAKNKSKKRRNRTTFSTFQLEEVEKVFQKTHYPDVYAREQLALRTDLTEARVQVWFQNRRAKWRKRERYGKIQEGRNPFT
# ALX4 (Homo sapiens, UniProt Q9H161 200-286, Q225E), sequence (Q9H161 200-286 Q225E): as the sequence (Q9H161 200-286) above, with Q26E counted along it
# PROP1 (Homo sapiens, UniProt O75360 56-141), sequence (O75360 56-141): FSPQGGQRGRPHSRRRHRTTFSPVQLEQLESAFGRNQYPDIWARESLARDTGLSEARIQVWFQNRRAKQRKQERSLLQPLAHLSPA
# PROP1 (Homo sapiens, UniProt O75360 56-141, F88S), sequence (O75360 56-141 F88S): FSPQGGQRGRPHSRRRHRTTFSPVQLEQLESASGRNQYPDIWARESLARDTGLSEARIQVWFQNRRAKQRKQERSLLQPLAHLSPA
# PROP1 (Homo sapiens, UniProt O75360 56-141, R99H), sequence (O75360 56-141 R99H): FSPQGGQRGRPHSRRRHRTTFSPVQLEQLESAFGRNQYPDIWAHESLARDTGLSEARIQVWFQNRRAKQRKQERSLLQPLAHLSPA
# ALX1 (Homo sapiens, UniProt Q15699 118-204, L144V), sequence (Q15699 118-204 L144V): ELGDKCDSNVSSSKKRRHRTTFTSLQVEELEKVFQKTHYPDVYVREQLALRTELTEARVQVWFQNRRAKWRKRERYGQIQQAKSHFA
# MSX2 (Homo sapiens, UniProt P35548 130-214, R199I), sequence (P35548 130-214 R199I): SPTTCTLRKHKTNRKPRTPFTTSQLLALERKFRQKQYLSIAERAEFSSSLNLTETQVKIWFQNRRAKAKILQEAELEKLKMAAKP
# ALX1 (Homo sapiens, UniProt Q15699 118-204), sequence (Q15699 118-204): as the sequence (Q15699 118-204 L144V) above, with V27L counted along it
# ALX1 (Homo sapiens, UniProt Q15699 118-204, L144R), sequence (Q15699 118-204 L144R): as the sequence (Q15699 118-204 L144V) above, with V27R counted along it
# ALX3 (Homo sapiens, UniProt O95076 139-225, L168Q), sequence (O95076 139-225 L168Q): as the sequence (O95076 139-225 L168V) above, with V30Q counted along it
sequence,measurement,setting,value
AATTATTA,binding signal,[1],"11.5 upbm affinity estimate (log intensity, higher = more binding, comparable within an allelic series)"
same,binding signal,[2],"13.5 upbm affinity estimate (log intensity, higher = more binding, comparable within an allelic series)"
same,binding signal,[3],"11.3 upbm affinity estimate (log intensity, higher = more binding, comparable within an allelic series)"
same,binding signal,[4],"12.8 upbm affinity estimate (log intensity, higher = more binding, comparable within an allelic series)"
same,binding signal,[5],"11.7 upbm affinity estimate (log intensity, higher = more binding, comparable within an allelic series)"
same,binding signal,[6],"12.3 upbm affinity estimate (log intensity, higher = more binding, comparable within an allelic series)"
same,binding signal,[7],"11.4 upbm affinity estimate (log intensity, higher = more binding, comparable within an allelic series)"
same,binding signal,[8],"11.2 upbm affinity estimate (log intensity, higher = more binding, comparable within an allelic series)"
same,binding signal,[9],"13.4 upbm affinity estimate (log intensity, higher = more binding, comparable within an allelic series)"
same,binding signal,[10],"11 upbm affinity estimate (log intensity, higher = more binding, comparable within an allelic series)"
same,binding signal,[11],"8.87 upbm affinity estimate (log intensity, higher = more binding, comparable within an allelic series)"
same,binding signal,[12],"10.8 upbm affinity estimate (log intensity, higher = more binding, comparable within an allelic series)"
same,binding signal,[13],"10.4 upbm affinity estimate (log intensity, higher = more binding, comparable within an allelic series)"
same,binding signal,[14],"10.3 upbm affinity estimate (log intensity, higher = more binding, comparable within an allelic series)"
same,binding signal,[15],"9.98 upbm affinity estimate (log intensity, higher = more binding, comparable within an allelic series)"
same,binding signal,[16],"7.79 upbm affinity estimate (log intensity, higher = more binding, comparable within an allelic series)"
same,binding signal,[17],"13.1 upbm affinity estimate (log intensity, higher = more binding, comparable within an allelic series)"
same,binding signal,[18],"8 upbm affinity estimate (log intensity, higher = more binding, comparable within an allelic series)"
same,binding signal,[19],"12 upbm affinity estimate (log intensity, higher = more binding, comparable within an allelic series)"
same,binding signal,[20],"13.4 upbm affinity estimate (log intensity, higher = more binding, comparable within an allelic series)"
AGGCCCGC,binding signal,[1],"6.43 upbm affinity estimate (log intensity, higher = more binding, comparable within an allelic series)"
same,binding signal,[5],"6.37 upbm affinity estimate (log intensity, higher = more binding, comparable within an allelic series)"
same,binding signal,[11],"6.38 upbm affinity estimate (log intensity, higher = more binding, comparable within an allelic series)"
same,binding signal,[14],"6.39 upbm affinity estimate (log intensity, higher = more binding, comparable within an allelic series)"
same,binding signal,[18],"6.43 upbm affinity estimate (log intensity, higher = more binding, comparable within an allelic series)"
CAGGCGCC,binding signal,[1],"6.55 upbm affinity estimate (log intensity, higher = more binding, comparable within an allelic series)"
same,binding signal,[5],"6.51 upbm affinity estimate (log intensity, higher = more binding, comparable within an allelic series)"
same,binding signal,[11],"6.57 upbm affinity estimate (log intensity, higher = more binding, comparable within an allelic series)"
same,binding signal,[14],"6.52 upbm affinity estimate (log intensity, higher = more binding, comparable within an allelic series)"
same,binding signal,[18],"6.58 upbm affinity estimate (log intensity, higher = more binding, comparable within an allelic series)"
CCGCCCCC,binding signal,[1],"6.46 upbm affinity estimate (log intensity, higher = more binding, comparable within an allelic series)"
same,binding signal,[3],"9.06 upbm affinity estimate (log intensity, higher = more binding, comparable within an allelic series)"
same,binding signal,[5],"6.33 upbm affinity estimate (log intensity, higher = more binding, comparable within an allelic series)"
same,binding signal,[11],"6.51 upbm affinity estimate (log intensity, higher = more binding, comparable within an allelic series)"
same,binding signal,[14],"6.43 upbm affinity estimate (log intensity, higher = more binding, comparable within an allelic series)"
same,binding signal,[18],"6.41 upbm affinity estimate (log intensity, higher = more binding, comparable within an allelic series)"
same,binding signal,[20],"8.75 upbm affinity estimate (log intensity, higher = more binding, comparable within an allelic series)"
GAGCTGGC,binding signal,[1],"6.31 upbm affinity estimate (log intensity, higher = more binding, comparable within an allelic series)"
same,binding signal,[5],"6.3 upbm affinity estimate (log intensity, higher = more binding, comparable within an allelic series)"
same,binding signal,[11],"6.49 upbm affinity estimate (log intensity, higher = more binding, comparable within an allelic series)"
same,binding signal,[14],"6.25 upbm affinity estimate (log intensity, higher = more binding, comparable within an allelic series)"
same,binding signal,[18],"6.47 upbm affinity estimate (log intensity, higher = more binding, comparable within an allelic series)"
CGCGTAGC,binding signal,[1],"6.51 upbm affinity estimate (log intensity, higher = more binding, comparable within an allelic series)"
same,binding signal,[5],"6.55 upbm affinity estimate (log intensity, higher = more binding, comparable within an allelic series)"
same,binding signal,[11],"6.51 upbm affinity estimate (log intensity, higher = more binding, comparable within an allelic series)"
same,binding signal,[14],"6.44 upbm affinity estimate (log intensity, higher = more binding, comparable within an allelic series)"
same,binding signal,[18],"6.54 upbm affinity estimate (log intensity, higher = more binding, comparable within an allelic series)"
CCTAGCTC,binding signal,[1],"6.41 upbm affinity estimate (log intensity, higher = more binding, comparable within an allelic series)"
same,binding signal,[5],"6.56 upbm affinity estimate (log intensity, higher = more binding, comparable within an allelic series)"
same,binding signal,[11],"6.57 upbm affinity estimate (log intensity, higher = more binding, comparable within an allelic series)"
same,binding signal,[14],"6.46 upbm affinity estimate (log intensity, higher = more binding, comparable within an allelic series)"
same,binding signal,[18],"6.62 upbm affinity estimate (log intensity, higher = more binding, comparable within an allelic series)"
AGGGTCCC,binding signal,[1],"6.51 upbm affinity estimate (log intensity, higher = more binding, comparable within an allelic series)"
same,binding signal,[5],"6.48 upbm affinity estimate (log intensity, higher = more binding, comparable within an allelic series)"
same,binding signal,[11],"6.45 upbm affinity estimate (log intensity, higher = more binding, comparable within an allelic series)"
same,binding signal,[14],"6.51 upbm affinity estimate (log intensity, higher = more binding, comparable within an allelic series)"
same,binding signal,[18],"6.53 upbm affinity estimate (log intensity, higher = more binding, comparable within an allelic series)"
